# From PubChem BioAssay (NCATS)
# Inconclusive results are not listed. A call without a number means that no potency is given here. Values without a mark were called inactive. The source made the active and inactive calls. Calls come from the whole dose curve; as a rule, active = well fitted curve in the direction sought with a large enough effect; inconclusive = small, poorly fitted or top-dose-only effect, or another doubt; inactive = no such curve, though single readings can be large; an effect the other way counts as inactive or inconclusive.
# Columns and labels:
# [1] = target: Cellular tumor antigen p53 (Homo sapiens) (UniProt P04637); experiment: Primary qHTS for small molecule compounds that upregulate eGFP-tagged delta133p53alpha (in N-terminal) cells. (AID 2060322); settings: NCI-H358 eGFP-delta133p53alpha fluorescence, 24 h; activation: hits give high values; note: nearly all actives have a fitted effect of over 75% in size; note: potency is the fitted concentration of half-maximal effect; for activation: series mostly up to about 56 µM
# Procedure, shortened: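 NCI-H358 cells pre-induced 24 h with 10 ng/ml doxycycline to express N-terminal eGFP-delta133p53alpha, then dosed 24 h at 37C without doxycycline; fixed, Hoechst-stained, GFP intensity by laser scanning cytometry, normalized to DMSO (0%) and 57.5 uM 5-azacytidine (100%).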
# [2] = target: Aldehyde dehydrogenase, mitochondrial (Homo sapiens) (UniProt P05091); experiment: qHTS for Inhibitors of the Aldehyde Dehydrogenase Family (ALDH2) Primary screen (AID 2061308); note: nearly all actives have a fitted effect of over 55% in size
# [3] = target: Retinaldehyde dehydrogenase 3 (Homo sapiens) (UniProt P47895); experiment: qHTS for Inhibitors of the Aldehyde Dehydrogenase Family (ALDH1A3) Primary screen (AID 2061315)
# Cellular tumor antigen p53 (Homo sapiens), sequence (P04637 whole entry, looked up): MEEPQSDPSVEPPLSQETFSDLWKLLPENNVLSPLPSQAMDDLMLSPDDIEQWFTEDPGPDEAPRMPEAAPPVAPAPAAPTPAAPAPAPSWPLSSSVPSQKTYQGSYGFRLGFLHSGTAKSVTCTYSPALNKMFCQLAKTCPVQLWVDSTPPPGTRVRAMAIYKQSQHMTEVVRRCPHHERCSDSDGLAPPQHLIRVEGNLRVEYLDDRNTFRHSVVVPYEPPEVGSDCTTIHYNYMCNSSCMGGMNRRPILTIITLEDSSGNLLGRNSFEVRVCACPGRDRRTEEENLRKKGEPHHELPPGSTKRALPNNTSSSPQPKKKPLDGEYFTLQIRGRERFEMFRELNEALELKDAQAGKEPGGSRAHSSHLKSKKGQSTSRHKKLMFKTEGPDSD
SMILES,activation [1] [%],Potency [2],Potency [3],"activity change, negative = inhibition [2]","activity change, negative = inhibition [3]",Potency [1]
OC[C@@]1(O)CO[C@@H](OC[C@H]2O[C@@H](OCc3ccccc3)[C@H](O)[C@@H](O)[C@@H]2O)[C@@H]1O,-13.7,inactive,inactive,–,–,–
N#Cc1cc(-c2n[nH]c(-c3ccncc3)n2)ccn1,4.46,inactive,inactive,–,–,–
C=C1CCc2occ(C)c2[C@H]2[C@H]1[C@@]13O[C@@]1(C[C@@H](C)[C@H]3OC(C)=O)[C@H]1O[C@@]21C,-19.6,inactive,inactive,–,–,–
CN1CCN(S(=O)(=O)c2ccc(-c3cnc(N)c(C(=O)Nc4cccnc4)n3)cc2)CC1,-18.8,inactive,inactive,–,–,–
COC(=O)CC[C@@H](C)[C@H]1CC[C@H]2[C@@H]3CC(=O)[C@H]4C[C@H](OC(C)=O)CC[C@]4(C)[C@H]3CC[C@]12C,-4.33,inactive,inactive,–,–,–
CC1(C)CC[C@]2(C(=O)O[C@@H]3O[C@H](CO)[C@@H](O)[C@H](O)[C@H]3O)CC[C@]3(C)C(=CCC4[C@@]5(C)CC[C@H](O[C@H]6O[C@H](CO)[C@@H](O)[C@H](O[C@@H]7O[C@H](CO)[C@@H](O)[C@H](O)[C@H]7O)[C@H]6O)C(C)(C)C5CC[C@]43C)[C@@H]2C1 (some centres undefined),15.3,inactive,inactive,–,–,–
COC(=O)CC[C@@H](C)C1CCC2C3CCC4C[C@H](OC(C)=O)CCC4(C)C3C[C@H](O)C21C (some centres undefined),3.67,inactive,inactive,–,–,–
C=C(C(=O)OC)C1C(O)CC2(C)C(=O)CCC(O)(CO)C2C1O (centres undefined),-14.3,inactive,inactive,–,–,–
C=C1C(O[C@@H]2O[C@H](CO)[C@@H](O)[C@H](O)[C@@H]2O)CC2C(C)(C)C(O)CCC2(C)C1CC/C(C)=C\CO (some centres undefined),6.11,inactive,inactive,–,–,–
CC1(C)CCCC2(C)C1C(=O)C=C(C(=O)O)C2(O)C(=O)O (centres undefined),41.2,inactive,inactive,–,–,–
CC(=O)O[C@@H]1[C@@H](O)[C@H](C)O[C@@H](O[C@H]2[C@@H]3C=CO[C@@H](O[C@@H]4O[C@H](CO)[C@@H](O)[C@H](O)[C@H]4OC(C)=O)[C@@H]3[C@@]3(CO)O[C@@H]23)[C@@H]1OC(=O)/C=C/c1ccc(O)cc1,-17.6,inactive,inactive,–,–,–
COc1cc(O)cc(OC2OC(CO)C(O)C(O)C2O)c1 (centres undefined),21.4,inactive,inactive,–,–,–
COC(=O)c1cc(OC)cc(OC)c1C(=O)c1c(OC)cc2c(c1O)C1CCC(O)C(C)(O2)O1 (centres undefined),25.2,inactive,inactive,–,–,–
O=C(O)c1ccc(NC(=O)[C@H](CC2CCCC2)n2cnc(C(F)(F)F)c2)nc1,-23.2,inactive,inactive,–,–,–
COc1cc(O)cc(C)c1C(=O)O[C@H]1[C@@H](OC(C)=O)[C@H](n2ccc(=O)[nH]c2=O)O[C@@H]1CO,-32.8,inactive,inactive,–,–,–
CCOc1ccc2nc(SCCN3CCOCC3)[nH]c2c1,-7.64,inactive,inactive,–,–,–
Cc1occc(=O)c1O[C@@H]1O[C@H](CO[C@@H]2OC[C@](O)(CO)[C@H]2O)[C@@H](O)[C@H](O)[C@H]1O,0,inactive,inactive,–,–,–
O=C1C=CC(O)(/C=C/C(=O)OC[C@H]2O[C@@H](Oc3ccc(O)cc3)[C@H](O)[C@@H](O)[C@@H]2O)C=C1,6.25,inactive,inactive,–,–,–
COc1cc(/C=C/C(=O)O[C@@H]2O[C@H](CO)[C@@H](O)[C@H](O)[C@H]2O)ccc1O,4.46,inactive,inactive,–,–,–
CC1=C2C(=O)C=C(CO[C@@H]3O[C@H](CO)[C@@H](O)[C@H](O)[C@H]3O)[C@@H]2[C@H]2OC(=O)[C@H](C)[C@@H]2[C@@H](O)C1,-7.63,inactive,inactive,–,–,–
CC1CCC2(C)C(CC(O)C(O)C23CO3)C1(C)CCC1=CC(=O)OC1O (centres undefined),-12.2,inactive,inactive,–,–,–
CC(C)C[C@@H](N)C(=O)N[C@H]1C(=O)N[C@@H](CC(N)=O)C(=O)N[C@H]2C(=O)N[C@H]3C(=O)N[C@H](C(=O)N[C@H](C(=O)O)c4cc(O)cc(O)c4-c4cc3ccc4O)[C@H](O)c3ccc(c(Cl)c3)Oc3cc2cc(c3O[C@@H]2O[C@H](CO)[C@@H](O)[C@H](O)[C@H]2O[C@H]2C[C@](C)(N)[C@H](O)[C@H](C)O2)Oc2ccc(cc2Cl)[C@H]1O,6.33,inactive,inactive,–,–,–
CC(=O)N1CCN(NC(=O)c2ccc(F)cc2)CC1,-2.39,inactive,inactive,–,–,–
C#CCOc1ccc2c(c1)c(-c1ccc(C(C)C)cc1)nc(=O)n2C(C)C,-0.893,inactive,inactive,–,–,–

SMILES,activation [1] [%],Potency [2],Potency [3],"activity change, negative = inhibition [2]","activity change, negative = inhibition [3]",Potency [1]
Nc1c(NC/C=C\COc2cc(CN3CCCCC3)ccn2)c(=O)c1=O,-10.3,inactive,inactive,–,–,–
COC(=O)C1=CO[C@@H](O[C@@H]2O[C@H](CO)[C@@H](O)[C@H](O)[C@H]2O)[C@@H]2C(C)CC(=O)[C@]12O (some centres undefined),1.79,inactive,inactive,–,–,–
COc1cc(O)cc(C)c1C(=O)O[C@@H]1[C@H](O)[C@@H](CO)O[C@H]1n1ccc(=O)[nH]c1=O,11.5,inactive,inactive,–,–,–
COC1=CC(=O)O[C@@H](/C=C/c2ccccc2)[C@@H]1O,9.82,inactive,inactive,–,–,–
C=C1CCC2C(C)(C)CC(O)CC2(C)C1CCC(C)CCOC(=O)CCC(=O)O (centres undefined),17.6,inactive,inactive,–,–,–
COC(=O)CC(C)(O)CC(=O)OCc1ccc(O[C@@H]2O[C@H](CO)[C@@H](O)[C@H](O)[C@H]2O)cc1 (some centres undefined),-5.34,inactive,inactive,–,–,–
COc1cc(C/C(=C/NC(C)=O)N(CC(=O)Cc2ccccc2)C(C)=O)cc2c1OCO2,-26,inactive,inactive,–,–,–
CNc1nc(Nc2cn(C(C)(C)C#N)nc2C)ncc1C(F)(F)F,-23.2,inactive,inactive,–,–,–
C[C@@H]1O[C@@H](O[C@H]2[C@H](O)[C@@H](O[C@@H]3O[C@H](CO)[C@@H](O)[C@H](O[C@@H]4O[C@H](CO)[C@@H](O)[C@H](O)[C@H]4O)[C@H]3O)[C@H](O[C@H]3CC[C@@]4(C)C(=CC[C@@H]5C4CC[C@@]4(C)C5C[C@@H]5OC6(CC[C@@](C)(CO[C@@H]7O[C@H](CO)[C@@H](O)[C@H](O)[C@H]7O)O6)[C@@H](C)[C@@H]54)C3)O[C@@H]2CO)[C@H](O)[C@H](O)[C@H]1OC1OC(CO)C(O)C(O)C1O (some centres undefined),13,–,–,-9.01% [at 11.2 µM],-22.4% [at 11.2 µM],–
CC/C=C\CCO[C@@H]1O[C@H](CO)[C@@H](O)[C@H](O)[C@H]1O,-18.3,inactive,inactive,–,–,–
CCC(C)CC(=O)OC1C(=O)C(CO)=CC(O)C1C(C)C (centres undefined),–,inactive,inactive,–,–,23.9 µM (active)
CC(C(=O)Nc1cc(C#N)ccc1CCCC(=O)O)c1ccc(F)c2ccccc12 (centres undefined),17.9,inactive,inactive,–,–,–
C=C1CCC2C(C)(C)CCC[C@]2(C)[C@H]1C/C=C(\CO)C(=O)C(=O)O (some centres undefined),-6.87,inactive,inactive,–,–,–
CC(=O)O[C@@H]1[C@H](OC(C)=O)C[C@@]2(C)C(CC[C@@H](C)[C@]23Cc2c(O)cc4c(c2O3)CN([C@@H](CCC(=O)O)C(=O)O)C4=O)C1(C)C (some centres undefined),-9.92,inactive,inactive,–,–,–
CS(=O)(=O)c1ccc([C@H](CC2CCCC2)C(=O)Nc2nccs2)cc1,-11.6,inactive,inactive,–,–,–
C[C@@H]1O[C@@H](O[C@H]2[C@H](O[C@H]3[C@H](O[C@H]4CC[C@@]5(C)C(CC[C@]6(C)C5CC=C5[C@@H]7CC(C)(C)C[C@@H](O)[C@]7(C)CC[C@]56C)[C@@]4(C)CO)O[C@H](C(=O)O)[C@@H](O)[C@@H]3O)O[C@H](CO)[C@H](O)[C@@H]2O)[C@H](O)[C@H](O)[C@H]1O (some centres undefined),-9.92,inactive,inactive,–,–,–
COc1cc2c(c(O)c1OC/C=C(\C)CC/C=C(/C)CCC=C(C)C)CN(C(CCC(=O)O)C(=O)O)C2=O (centres undefined),-30.5,inactive,inactive,–,–,–
CC(=O)C12OC(C)(C)OC1CC1C3CCC4=CC(=O)C=CC4(C)C3(F)C(O)CC12C (centres undefined),-9.67,inactive,inactive,–,–,–
O=C(OCC1=CC(O)C2C=CO[C@@H](O[C@@H]3O[C@H](CO)[C@@H](O)[C@H](O)[C@H]3O)C12)c1ccccc1 (some centres undefined),-17.6,inactive,inactive,–,–,–
CC(C)c1cc2c(N3CCN(C4=NCC(C)(C)S4)CC3)ncnc2s1,3.67,inactive,inactive,–,–,–
C/C=C1\[C@H](O[C@@H]2O[C@H](CO)[C@@H](O)[C@H](O)[C@H]2O)OC=C(C(=O)O)[C@H]1CC(=O)OCCc1ccc(O)cc1,0.763,inactive,inactive,–,–,–
CC(O)(CC(=O)O)CC(=O)OCc1ccc(O[C@@H]2O[C@H](CO)[C@@H](O)[C@H](O)[C@H]2O)cc1 (some centres undefined),-13.7,inactive,inactive,–,–,–
C[C@@H]1O[C@@H](O[C@H]2[C@H](O[C@H]3[C@H](O[C@H]4CC[C@@]5(C)C(CC[C@]6(C)C5CC=C5[C@@H]7CC(C)(C)C[C@@H](O)[C@]7(C)CC[C@]56C)[C@@]4(C)CO)O[C@H](C(=O)O)[C@@H](O)[C@@H]3O)OC[C@H](O)[C@@H]2O)[C@H](O)[C@H](O)[C@H]1O (some centres undefined),3.82,inactive,inactive,–,–,–
C=C(C)C1CC2(CO)C(=CC1=O)CCC(O)C2C (centres undefined),-4.58,inactive,inactive,–,–,–
